About 7,900 targets were measured; listed, in parts, are those with a hit and a random draw of the rest. About 0.6% of all pairs of compound and target were hits.
compound: c1cn2cc(-c3ccc4cn[nH]c4c3)nc(Nc3ccc(N4CCOCC4)cc3)c2n1 [entospletinib]; test: log2 fold change, soluble protein after heating vs DMSO (PISA); higher = thermal stabilisation; K562 cells, 10 uM, 30 min; active = over 0.2 and 3.5 SD of the protein, either way, in both replicates (recomputed)
How it was run: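 Soluble protein was quantified by TMTpro 16plex LC-MS/MS after channel sums were equalised. It was obtained as the supernatant after 21,000xg for 90 min from pooled aliquots of K562 cells (2×10^6 cells/mL, 10 μM compound, 30 min) heated for 3 min across 48°C-58°C and extracted in PBS with 0.5% NP-40 at 4°C. Thermal stability values are relative to control samples and come from duplicates. They are given as log2 fold changes.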

Chain of UniProt Q15629 (Q15629 whole entry, looked up): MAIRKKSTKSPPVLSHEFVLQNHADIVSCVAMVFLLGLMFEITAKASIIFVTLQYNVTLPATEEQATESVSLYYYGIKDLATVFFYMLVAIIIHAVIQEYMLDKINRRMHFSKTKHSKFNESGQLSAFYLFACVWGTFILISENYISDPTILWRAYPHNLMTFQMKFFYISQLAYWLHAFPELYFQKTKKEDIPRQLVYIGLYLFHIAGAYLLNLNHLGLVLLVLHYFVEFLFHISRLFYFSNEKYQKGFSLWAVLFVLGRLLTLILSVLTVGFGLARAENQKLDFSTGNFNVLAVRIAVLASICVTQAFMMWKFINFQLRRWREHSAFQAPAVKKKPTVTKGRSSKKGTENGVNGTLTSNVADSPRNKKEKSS
Chain of UniProt A0PJW6 (A0PJW6 whole entry, looked up): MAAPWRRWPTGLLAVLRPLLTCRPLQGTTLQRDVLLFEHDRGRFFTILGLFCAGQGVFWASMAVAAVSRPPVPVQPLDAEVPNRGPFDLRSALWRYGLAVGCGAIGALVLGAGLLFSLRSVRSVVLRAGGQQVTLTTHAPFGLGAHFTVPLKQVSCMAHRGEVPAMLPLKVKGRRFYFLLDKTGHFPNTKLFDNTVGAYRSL
Chain of UniProt Q8NDZ6 (Q8NDZ6 whole entry, looked up): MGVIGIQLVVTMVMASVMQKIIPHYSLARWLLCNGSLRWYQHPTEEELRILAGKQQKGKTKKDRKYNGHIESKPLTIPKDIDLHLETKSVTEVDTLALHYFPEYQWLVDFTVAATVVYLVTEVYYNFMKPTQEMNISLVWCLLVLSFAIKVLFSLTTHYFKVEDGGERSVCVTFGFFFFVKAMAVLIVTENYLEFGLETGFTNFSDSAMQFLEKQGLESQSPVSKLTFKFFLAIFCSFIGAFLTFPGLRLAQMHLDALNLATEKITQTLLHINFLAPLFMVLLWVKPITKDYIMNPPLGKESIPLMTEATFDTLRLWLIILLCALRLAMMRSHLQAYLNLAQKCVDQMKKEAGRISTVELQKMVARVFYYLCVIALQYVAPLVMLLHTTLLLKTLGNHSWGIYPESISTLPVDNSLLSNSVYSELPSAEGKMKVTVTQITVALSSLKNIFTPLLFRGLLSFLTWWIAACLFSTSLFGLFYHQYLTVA
Chain of WASHC2C, A0A096LPC5 (A0A096LPC5 whole entry, looked up): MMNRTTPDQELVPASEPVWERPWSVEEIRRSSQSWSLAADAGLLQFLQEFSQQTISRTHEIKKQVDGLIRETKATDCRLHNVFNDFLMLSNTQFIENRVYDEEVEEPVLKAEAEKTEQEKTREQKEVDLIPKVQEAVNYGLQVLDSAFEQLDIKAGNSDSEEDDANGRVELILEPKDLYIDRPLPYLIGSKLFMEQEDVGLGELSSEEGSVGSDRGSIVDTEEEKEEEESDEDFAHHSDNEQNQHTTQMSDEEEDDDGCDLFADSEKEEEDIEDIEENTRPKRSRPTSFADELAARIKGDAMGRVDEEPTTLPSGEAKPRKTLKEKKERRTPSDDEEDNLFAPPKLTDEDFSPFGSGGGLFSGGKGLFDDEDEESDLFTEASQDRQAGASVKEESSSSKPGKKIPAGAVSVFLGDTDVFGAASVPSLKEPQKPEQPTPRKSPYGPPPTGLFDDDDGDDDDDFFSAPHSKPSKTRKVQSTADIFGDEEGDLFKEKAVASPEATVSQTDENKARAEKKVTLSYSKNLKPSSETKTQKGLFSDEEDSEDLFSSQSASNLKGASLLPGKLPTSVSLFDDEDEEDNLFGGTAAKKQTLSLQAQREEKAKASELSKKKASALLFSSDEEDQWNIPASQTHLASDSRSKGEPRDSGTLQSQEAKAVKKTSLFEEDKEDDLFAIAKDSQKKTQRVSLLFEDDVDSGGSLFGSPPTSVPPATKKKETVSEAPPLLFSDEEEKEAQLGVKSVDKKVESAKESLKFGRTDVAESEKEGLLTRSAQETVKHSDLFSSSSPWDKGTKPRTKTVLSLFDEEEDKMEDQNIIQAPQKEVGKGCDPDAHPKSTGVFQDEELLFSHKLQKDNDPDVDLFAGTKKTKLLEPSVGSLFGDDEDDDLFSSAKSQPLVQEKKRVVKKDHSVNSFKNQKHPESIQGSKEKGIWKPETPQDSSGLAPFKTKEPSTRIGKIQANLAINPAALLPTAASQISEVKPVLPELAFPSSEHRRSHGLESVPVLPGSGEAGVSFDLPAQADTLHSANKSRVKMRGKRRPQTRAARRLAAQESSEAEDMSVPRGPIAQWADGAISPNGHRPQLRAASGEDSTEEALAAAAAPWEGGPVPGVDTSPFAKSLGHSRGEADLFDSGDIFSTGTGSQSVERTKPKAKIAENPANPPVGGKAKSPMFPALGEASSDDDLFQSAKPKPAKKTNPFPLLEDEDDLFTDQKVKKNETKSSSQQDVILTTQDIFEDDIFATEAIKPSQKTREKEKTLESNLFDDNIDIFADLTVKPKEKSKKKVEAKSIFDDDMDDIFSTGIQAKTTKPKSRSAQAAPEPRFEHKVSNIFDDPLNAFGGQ
Chain of UniProt Q99816 (Q99816 whole entry, looked up): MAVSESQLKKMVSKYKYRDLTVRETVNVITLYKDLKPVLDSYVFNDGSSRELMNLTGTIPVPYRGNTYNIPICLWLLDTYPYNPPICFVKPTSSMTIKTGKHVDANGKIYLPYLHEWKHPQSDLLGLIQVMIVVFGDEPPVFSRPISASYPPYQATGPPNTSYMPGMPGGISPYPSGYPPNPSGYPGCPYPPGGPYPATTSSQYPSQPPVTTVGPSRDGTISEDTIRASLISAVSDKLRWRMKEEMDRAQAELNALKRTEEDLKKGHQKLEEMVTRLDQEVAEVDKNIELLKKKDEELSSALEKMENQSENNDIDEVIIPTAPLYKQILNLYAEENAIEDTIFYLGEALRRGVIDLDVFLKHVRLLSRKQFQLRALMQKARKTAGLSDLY
Chain of UniProt Q14157 (Q14157 whole entry, looked up): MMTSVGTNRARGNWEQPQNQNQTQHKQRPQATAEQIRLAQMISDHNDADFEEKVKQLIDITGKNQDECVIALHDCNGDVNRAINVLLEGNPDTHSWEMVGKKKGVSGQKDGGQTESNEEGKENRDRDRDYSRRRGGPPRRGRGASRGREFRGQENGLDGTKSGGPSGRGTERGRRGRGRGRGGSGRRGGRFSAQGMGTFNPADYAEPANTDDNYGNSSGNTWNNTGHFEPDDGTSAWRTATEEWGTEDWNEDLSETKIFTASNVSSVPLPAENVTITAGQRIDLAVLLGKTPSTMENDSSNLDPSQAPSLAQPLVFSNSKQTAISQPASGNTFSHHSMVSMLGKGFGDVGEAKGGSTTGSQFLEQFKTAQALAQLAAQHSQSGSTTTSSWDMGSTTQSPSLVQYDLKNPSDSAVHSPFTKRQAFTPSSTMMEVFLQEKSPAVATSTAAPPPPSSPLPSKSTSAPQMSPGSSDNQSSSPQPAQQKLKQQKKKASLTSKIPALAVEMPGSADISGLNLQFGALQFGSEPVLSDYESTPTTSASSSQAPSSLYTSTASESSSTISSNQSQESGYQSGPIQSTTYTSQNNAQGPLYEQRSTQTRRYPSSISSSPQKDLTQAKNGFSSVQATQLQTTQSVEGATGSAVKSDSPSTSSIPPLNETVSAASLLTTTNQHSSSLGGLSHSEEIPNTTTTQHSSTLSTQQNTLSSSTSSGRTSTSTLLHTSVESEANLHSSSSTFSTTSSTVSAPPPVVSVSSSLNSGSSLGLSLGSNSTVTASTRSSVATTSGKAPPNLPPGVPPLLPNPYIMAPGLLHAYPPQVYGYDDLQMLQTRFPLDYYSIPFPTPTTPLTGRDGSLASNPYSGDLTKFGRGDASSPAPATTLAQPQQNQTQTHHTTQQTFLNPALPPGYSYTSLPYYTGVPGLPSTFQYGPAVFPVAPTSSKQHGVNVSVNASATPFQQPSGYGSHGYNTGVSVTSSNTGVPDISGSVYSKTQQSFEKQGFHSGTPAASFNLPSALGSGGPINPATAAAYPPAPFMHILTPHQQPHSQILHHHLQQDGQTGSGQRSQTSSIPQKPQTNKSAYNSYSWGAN
Chain of UniProt Q9Y4E8 (Q9Y4E8 whole entry, looked up): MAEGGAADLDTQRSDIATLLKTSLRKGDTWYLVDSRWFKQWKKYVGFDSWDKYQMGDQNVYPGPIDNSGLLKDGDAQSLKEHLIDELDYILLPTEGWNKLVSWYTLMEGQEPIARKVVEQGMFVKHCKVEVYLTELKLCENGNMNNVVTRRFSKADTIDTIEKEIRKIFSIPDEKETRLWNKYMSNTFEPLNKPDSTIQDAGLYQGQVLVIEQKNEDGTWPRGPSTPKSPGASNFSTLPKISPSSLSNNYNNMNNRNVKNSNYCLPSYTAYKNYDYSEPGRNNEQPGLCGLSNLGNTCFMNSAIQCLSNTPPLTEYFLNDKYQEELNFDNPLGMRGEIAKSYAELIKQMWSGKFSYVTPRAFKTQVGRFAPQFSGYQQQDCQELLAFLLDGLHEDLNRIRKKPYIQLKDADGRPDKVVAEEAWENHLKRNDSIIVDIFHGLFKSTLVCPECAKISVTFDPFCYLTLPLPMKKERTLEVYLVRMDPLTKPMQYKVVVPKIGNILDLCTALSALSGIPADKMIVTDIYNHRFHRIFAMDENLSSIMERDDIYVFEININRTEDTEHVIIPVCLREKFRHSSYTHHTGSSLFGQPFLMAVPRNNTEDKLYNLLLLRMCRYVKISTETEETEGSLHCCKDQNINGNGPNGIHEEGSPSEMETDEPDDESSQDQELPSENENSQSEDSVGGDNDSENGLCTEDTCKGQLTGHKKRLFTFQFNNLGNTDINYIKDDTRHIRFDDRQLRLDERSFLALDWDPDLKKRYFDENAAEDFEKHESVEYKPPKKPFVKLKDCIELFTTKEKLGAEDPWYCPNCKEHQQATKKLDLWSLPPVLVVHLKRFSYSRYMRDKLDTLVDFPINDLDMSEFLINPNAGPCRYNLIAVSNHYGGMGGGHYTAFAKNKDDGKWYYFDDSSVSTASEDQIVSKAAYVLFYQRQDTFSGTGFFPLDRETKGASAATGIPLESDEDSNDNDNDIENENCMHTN
Chain of UniProt Q9UBK9 (Q9UBK9 whole entry, looked up): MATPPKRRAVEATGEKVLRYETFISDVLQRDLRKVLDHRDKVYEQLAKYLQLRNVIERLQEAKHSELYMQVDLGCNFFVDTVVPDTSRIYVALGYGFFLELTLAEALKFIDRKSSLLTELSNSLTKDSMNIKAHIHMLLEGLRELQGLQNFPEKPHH

log2 fold change, inactive:
TRAPPC11 (UniProt Q7Z392) 0.012
VPS16 (UniProt Q9H269) -0.06
TRAPPC6B (UniProt Q86SZ2) -0.003
TMEM173 (UniProt Q86WV6) -0.022
TTI2 (UniProt Q6NXR4) 0.062
TMEM223 (UniProt A0PJW6) 0.047
TMEM161B (UniProt Q8NDZ6) 0.016
TMEM161A (UniProt Q9NX61) -0.026
VPS39 (UniProt Q96JC1) -0.007
TMEM189-UBE2V1 (UniProt I3L0A0) -0.017
TOM1 isoform 2 (UniProt O60784) 0.009
WARS1 (UniProt G3V5U1) 0.342
TMEM128 (UniProt Q5BJH2) 0.018
UXT isoform 2 (UniProt Q9UBK9) -0.012
TSEN2 (UniProt Q8NCE0) -0.041
TRAM1 (UniProt Q15629) 0.145
TSG101 (UniProt Q99816) -0.014
TMEM214 (UniProt Q6NUQ4) -0.015
WDR46 (UniProt O15213) 0.01
USP34 (UniProt Q70CQ2) -0.002
UBE2E3 (UniProt Q969T4) -0.002
USP14 (UniProt P54578) -0.03
USP15 (UniProt Q9Y4E8) 0.018
TRABD (UniProt Q9H4I3) 0.047
UBAP2L isoform 5 (UniProt Q14157) -0.007
TOMM20 (UniProt Q15388) 0.069
TUBA4A (UniProt C9JJQ8) -0.27
TOM1L1 (UniProt O75674) 0.038
TOE1 (UniProt Q96GM8) 0.058
TMEM9B (UniProt Q9NQ34) -0.049
XPOT (UniProt O43592) 0.032
USP24 (UniProt Q9UPU5) 0.016
TUBA4A (UniProt P68366) -0.031
XPNPEP3 (UniProt Q9NQH7) -0.025
TSFM (UniProt P43897) -0.191
UTP4 (UniProt Q969X6) -0.058
UFM1 (UniProt P61960) -0.079
UHRF1BP1 (UniProt Q6BDS2) 0.015
WASHC2C, A0A096LPC5 0.085
VPS51 (UniProt Q9UID3) 0.007
